This passage reports composite z-score and z-score results from PubChem BioAssay.

The source made the active and inactive calls. Unless noted, how the calls were made is not given here.

For experiment [1], the system named is Wnt5a (protein binding on small-molecule microarray). The experiment in a line: Wnt5a binders on small-molecule microarray, primary screen, biophysical, 635/667 nm fluorescence (AID 1142).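 Further: fluorescence read at 667 nm with signal to noise per printed feature.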 Conditions: 635 nm fluorescence, higher = more signal.
Experiment [2] is described as follows: cell viability in Huh7 cells, primary screen, cytotoxicity control for HCV replication inhibitor project, CellTiter-Glo luminescence, basal, 48 h (AID 1143).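 Further: Huh7 hepatoma cells carrying a hepatitis C replication reporter with no stimulus; test concentration not given here.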 Conditions: Huh7 HCV replicon, higher = more signal, called active from +8 up or from −8 down. On the technique in general: In ATP-based viability assays light output follows the ATP content of the culture.

Experiment [3] is described as follows: P. aeruginosa biofilm formation inhibitors, primary screen, PAO1 strain, BacTiter-Glo luminescence, LB-PBS (AID 1144). To be noted: 12 h, higher = more signal.
The nature of experiment [4]: CREB reporter modulators without forskolin, primary screen, cell-based, PC12, CRE-LacZ reporter, unstimulated (AID 1145). Conditions: no forskolin, luminescence, 4.5 h, higher = more signal, called active from +8 up or from −8 down.
Experiment [5] can be described thus: CREB reporter modulators under forskolin, primary screen, cell-based, PC12, CRE-LacZ reporter, forskolin-stimulated (AID 1146).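 Further: PC12 cells with 6xCRE LacZ reporter stimulated by forskolin 10 µM; beta-galactosidase reporter signal reflecting CREB driven transcription.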 To be noted: luminescence, 4.5 h, higher = more signal, called active from +8 up or from −8 down.
The target in experiment [6] is Streptavidin (Streptomyces avidinii) (UniProt P22629). Description: streptavidin binders on small-molecule microarray, primary screen, artefact control for SMM compound annotation, biophysical, 635/667 nm fluorescence (AID 1147).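 Further: signal reflects streptavidin binding to arrayed compounds as a control protein.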 To be noted: streptavidin binding, higher = more signal.
Experiment [7] in a line: small-molecule binders of probe aInhba, primary screen, biochemical, small-molecule microarray, 635/667 nm fluorescence (AID 1148).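 Further: score merges 667nm spot fluorescence with signal-to-noise for antibody binding to printed compounds.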 Conditions: higher = more signal.
For experiment [8], the target named is Torsin-1A (Homo sapiens) (UniProt O14656). Description: torsin A binders from cell lysate, primary screen, small-molecule microarray, wild-type, 635/667 nm (AID 1149). To be noted: COS7 hTOR1A-WT lysate, 635 nm fluorescence, higher = more signal.
For experiment [9] the target is unchanged. The experiment in a line: small-molecule binders of mutant TOR1A in lysate, primary screen, cell lysate, small-molecule microarray, COS7 lysate, 635/667 nm fluorescence (AID 1150).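 Further: score pools 667 nm emission and signal to noise measuring lysate protein binding.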 To be noted: COS7 hTOR1A mutant lysate, 635 nm fluorescence, higher = more signal.
Experiment [10] deals with Sonic hedgehog protein (Shh). Description: small-molecule binders of Shh protein, primary screen, biochemical, small-molecule microarray, 635/667 nm fluorescence (AID 1151).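 Further: Shh protein binding to compounds spotted on small-molecule microarray slides; score combines spot fluorescence intensity with signal-to-noise across triplicate slides.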 Conditions: small-molecule microarray binding, 635 nm fluorescence; higher = more signal.

Sequence of Torsin-1A (Homo sapiens) (O14656 whole entry, looked up): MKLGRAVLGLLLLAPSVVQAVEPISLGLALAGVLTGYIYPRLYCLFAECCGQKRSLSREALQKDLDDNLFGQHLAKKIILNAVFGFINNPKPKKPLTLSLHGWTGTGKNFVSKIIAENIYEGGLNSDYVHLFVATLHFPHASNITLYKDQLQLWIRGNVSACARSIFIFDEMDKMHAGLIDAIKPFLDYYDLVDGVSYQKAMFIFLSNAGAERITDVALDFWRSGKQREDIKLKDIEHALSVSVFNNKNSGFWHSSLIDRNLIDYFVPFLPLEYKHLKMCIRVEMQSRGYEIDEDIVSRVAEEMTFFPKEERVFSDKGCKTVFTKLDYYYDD
Sequence of Streptavidin (Streptomyces avidinii) (P22629 whole entry, looked up): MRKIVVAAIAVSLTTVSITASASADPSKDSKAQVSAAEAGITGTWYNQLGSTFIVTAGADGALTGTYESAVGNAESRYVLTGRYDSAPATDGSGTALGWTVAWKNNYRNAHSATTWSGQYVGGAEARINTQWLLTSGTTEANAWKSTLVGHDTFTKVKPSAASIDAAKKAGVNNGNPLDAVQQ

Turning to `O=C/C=C/c1ccccc1Cl`, the composite z-score in experiment [1] is -0.159; in experiment [6], 0.143; in experiment [7], 0.0705; with Torsin-1A (Homo sapiens) [8] it was -0.342; in the experiment with Torsin-1A (Homo sapiens) [9], 0.081; in [10], -0.0129. For the same molecule, the z-score in [2] was -0.724 (inactive); in experiment [3], -0.904 (inactive); in [4], -0.0243 (inactive); in experiment [5] it was -0.468 (inactive).
For the molecule `C=CCC(OC(C)=O)[C@@H]1[C@@H](N(Cc2ccc(-c3cccc(C(F)(F)F)c3)o2)C(=O)Cc2ccc(F)cc2)c2cc(OCCCO)ccc2N1C(=O)c1ccc(-c2ccccc2)cc1` (stereo not given in full), the composite z-score in [1] is -0.206; in experiment [6] it was 0.0628; in experiment [7] it was -0.157; in the experiment with Torsin-1A (Homo sapiens) [8] it was -0.53; with Torsin-1A (Homo sapiens) [9], -0.253; in experiment [10], 0.475. Further, the z-score was -0.072 (inactive) in experiment [2], -0.581 (inactive) in experiment [3], 0.6 (inactive) in experiment [4] and 0.875 (inactive) in experiment [5].
With `O=C1O[C@@H](c2ccccc2)[C@@H](c2ccccc2)N2[C@@H](c3ccc(OCCO)cc3)[C@]3(C(=O)Nc4ccc(C#CCCO)cc43)[C@@H](C(=O)N3CCN(c4ncccn4)CC3)[C@H]12`, the composite z-score in [1] was 0.544; in [6] it was 0.509; in experiment [7] it was 0.0403; in the experiment with Torsin-1A (Homo sapiens) [8] it was 0.376; in the experiment with Torsin-1A (Homo sapiens) [9], 0.5; in experiment [10] it was 1.93. For the same molecule, the z-score in experiment [2] is -0.284 (inactive); in experiment [3] it was -0.132 (inactive); in [4], 0.478 (inactive); in experiment [5], 0.0989 (inactive).
In the case of `N#Cc1ccc(NN2C(C(O)c3ccc(I)cc3)C=CC3C(=O)N(c4ccccc4)C(=O)C32)cc1` (stereo not given), the composite z-score was 0.205 in [1]; 0.941 in experiment [6]; -0.0645 in experiment [7]; -0.147 with Torsin-1A (Homo sapiens) [8]; 0.629 with Torsin-1A (Homo sapiens) [9]; -0.468 in experiment [10]. The z-score in experiment [2] was 0.559 (inactive); in [3] it was -0.363 (inactive); in [4], -1.49 (inactive); in experiment [5], -0.755 (inactive).
As to `CC(C)NC(=O)[C@@]1(Cc2ccccc2I)c2ccccc2C(=O)N(C2CCCCC2)[C@H]1c1ccc(CO)cc1`, the composite z-score in [1] came out at 0.345; in [6], 0.999; in [7] it was 0.122; in the experiment with Torsin-1A (Homo sapiens) [8], 0.457; with Torsin-1A (Homo sapiens) [9] it was 0.559; in [10], 0.28. Also, the z-score in experiment [2] was -3.83 (inactive); in experiment [3], -1.09 (inactive); in [4], 0.531 (inactive); in experiment [5], 0.24 (inactive).
With `COC(=O)C[C@H]1O[C@]2(C(=O)N(Cc3ccccc3)c3ccc(I)cc32)[C@@H](C)[C@@H]1[Si](C)(C)c1ccc(OC)cc1`, the composite z-score in experiment [1] was -0.213; in experiment [6], 0.0595; in experiment [7], -0.106; with Torsin-1A (Homo sapiens) [8], -0.181; with Torsin-1A (Homo sapiens) [9], -0.0957; in experiment [10], -0.657. Also, the z-score was -1.09 (inactive) in experiment [2], -0.135 (inactive) in [3], -0.505 (inactive) in experiment [4] and -0.522 (inactive) in experiment [5].
As for `C=C(COC)C(=O)CC[C@H](OC(=O)c1ccccc1-c1ccccc1C(=O)O)c1cccc(OCCO)c1`, the composite z-score in [1] is 2.01; in experiment [6], -1.8; in experiment [7], -0.0332; with Torsin-1A (Homo sapiens) [8], 2.33; in the experiment with Torsin-1A (Homo sapiens) [9], 2.6; in [10], 2.34. Also, the z-score is -8.1 (active) in experiment [2], -0.805 (inactive) in [3], 0.102 (inactive) in experiment [4] and 0.683 (inactive) in experiment [5].
Regarding `COC(=O)C1=CC(c2ccc(CO)cc2)=CC(c2cccs2)N(Cc2cccc(OC(F)(F)F)c2)C=C1C(=O)OC` (stereo not given), the composite z-score in experiment [1] is 0.0365; in experiment [6], 2.29; in experiment [7], 0.248; with Torsin-1A (Homo sapiens) [8], 0.947; in the experiment with Torsin-1A (Homo sapiens) [9], 0.76; in experiment [10], 0.381. In addition, the z-score in experiment [2] is -3.08 (inactive); in experiment [3], 0.714 (inactive); in [4] it was 0.0924 (inactive); in [5], -0.287 (inactive).
For the molecule `C[C@]1(C(=O)NCCN2CCOCC2)c2ccccc2C(=O)N(Cc2ccccc2)[C@H]1c1ccc(CO)cc1`, the composite z-score was -0.21 in experiment [1]; -0.833 in experiment [6]; -0.0405 in experiment [7]; 0.403 with Torsin-1A (Homo sapiens) [8]; 0.915 with Torsin-1A (Homo sapiens) [9]; -0.928 in experiment [10]. The z-score in [2] is -1.82 (inactive); in [3], -2.31 (inactive); in experiment [4], -0.412 (inactive); in experiment [5] it was -0.0192 (inactive).
On to `COCCOC(=O)N1C(=O)[C@@]2(c3cc(C#CC4=CCCCC4)ccc31)[C@H](C(=O)NC[C@H](O)c1ccccc1)[C@H]1C(=O)O[C@H](c3ccccc3)[C@H](c3ccccc3)N1[C@@H]2c1ccccc1OCCO`, for which the composite z-score in experiment [1] stood at 0.255; in experiment [6], 0.634; in [7] it was 0.243; in the experiment with Torsin-1A (Homo sapiens) [8] it was 0.453; in the experiment with Torsin-1A (Homo sapiens) [9], 0.509; in experiment [10], 1.53. In addition, the z-score is -5.75 (inactive) in experiment [2], 0.423 (inactive) in experiment [3], 0.48 (inactive) in experiment [4] and -0.99 (inactive) in experiment [5].
With `CO[C@H]1O[C@H](CO)[C@@H](OC(=O)Nc2ccc3c(c2)OCO3)[C@H](OC(=O)Nc2ccccc2)[C@@H]1OC(=O)Nc1ccccc1`, the composite z-score in [1] is 0.743; in experiment [6], 0.327; in [7], 0.0398; with Torsin-1A (Homo sapiens) [8], 0.491; in the experiment with Torsin-1A (Homo sapiens) [9], 1.09; in experiment [10], 1.12. Also, the z-score was -3.5 (inactive) in [2], -0.22 (inactive) in experiment [3], 0.605 (inactive) in [4] and -1.49 (inactive) in experiment [5].
Take `COCCOC(=O)N1C(=O)[C@@]2(c3cc(C#CCC(C(=O)OC)C(=O)OC)ccc31)[C@H](c1ccccc1OCCO)N1[C@H](c3ccccc3)[C@H](c3ccccc3)OC(=O)[C@H]1[C@@H]2C(=O)N1CCCCCCC1`: the composite z-score in experiment [1] was 1.16; in experiment [6] it was 2.45; in [7], 0.628; in the experiment with Torsin-1A (Homo sapiens) [8], 1.29; with Torsin-1A (Homo sapiens) [9], 0.96; in experiment [10], 1.66. Also, the z-score in experiment [2] was -1.66 (inactive); in experiment [3] it was -0.129 (inactive); in experiment [4], -0.329 (inactive); in [5] it was 0.0965 (inactive).
